Bioassay records from PubChem.
sEH inhibitor = soluble epoxide hydrolase inhibitors, primary screen, biochemical, human sEH. Bifunctional epoxide hydrolase 2 (Homo sapiens), P34913. 0.34% of 91,000 active. AID 707, 2007. inhibition, % at 2 µM. recombinant human sEH enzymatic activity assay; in the data active = inhibition above about 80%
Target sequence (P34913 whole entry, looked up): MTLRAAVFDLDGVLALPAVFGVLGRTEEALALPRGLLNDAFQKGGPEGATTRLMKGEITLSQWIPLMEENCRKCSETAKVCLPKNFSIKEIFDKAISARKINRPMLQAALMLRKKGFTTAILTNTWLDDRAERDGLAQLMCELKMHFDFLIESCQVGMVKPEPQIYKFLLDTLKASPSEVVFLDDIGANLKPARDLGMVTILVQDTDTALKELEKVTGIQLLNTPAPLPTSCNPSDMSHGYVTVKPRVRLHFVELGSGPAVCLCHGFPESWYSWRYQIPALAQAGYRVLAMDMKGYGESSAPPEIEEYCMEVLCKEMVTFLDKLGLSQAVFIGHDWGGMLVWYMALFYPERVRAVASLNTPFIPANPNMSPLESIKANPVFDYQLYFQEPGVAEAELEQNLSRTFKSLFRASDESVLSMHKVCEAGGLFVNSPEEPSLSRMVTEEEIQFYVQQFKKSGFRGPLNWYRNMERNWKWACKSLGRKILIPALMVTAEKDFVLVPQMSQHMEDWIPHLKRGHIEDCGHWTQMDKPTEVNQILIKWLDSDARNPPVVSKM
Measles CPE = compounds protecting cells from measles virus cytopathic effect, primary screen, measles RdRp inhibitor project, single point, MLSMR library, absorbance | Measles virus-infected cells, CPE protection | protection (pct of control), % at 4 µM | 1.5% of 140,000 active | AID 841, 2007; in the data active = protection mostly above about 24%, no sharp cut-off; inactive = mostly below about 26%
sEH act = soluble epoxide hydrolase activators, primary screen, biochemical, human sEH; activation, % at 2 µM; purified human sEH enzymatic activity, activator screen; 0.04% of 91,000 active; Bifunctional epoxide hydrolase 2 (Homo sapiens), P34913; in the data active = activation above about 37%
F-actin modifier = modifiers of F-actin cytoskeleton organization, primary screen, imaging, HUVEC, phalloidin staining, high-content imaging. HUVEC TNFa F-actin phalloidin imaging. inhibition, % at 2 µM. 0.18% of 91,000 active. AID 836, 2007;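 active = inhibition above the batch mean plus 3 SD and confirmed as a hit by visual image inspection, cut at about 30% in these data, passing the limit was not always enough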
Candida biofilm = clotrimazole potentiators killing Candida biofilms, primary screen, with clotrimazole, Alamar Blue | C. albicans biofilm + clotrimazole | inhibition, % at 6 µM | 0.14% of 85,000 active;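 active = inhibition above 20%; inactive = inhibition below 20%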;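 also: preformed 24 hr biofilms exposed to compound for 48 hr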
A number is an active result; n = inactive; x = not tested or not shown; + = active, no number. Shown are actives, neighbours in structure and some others; about 1.9% of the full set was active somewhere.

SMILES | sEH inhibitor | Measles CPE | sEH act | F-actin modifier | Candida biofilm
O=C(COc1ccccc1)N1CCN(C(=O)c2ccco2)CC1 | n | n | n | n | n
COc1ccc(CCN2C(=O)CC(C(N)=O)SC2=Nc2ccccc2)cc1OC (stereo unspecified) | n | n | n | n | n
CCOc1ccc(N=Nc2cc(C(C)C)ccc2O)cc1 | x | 26.3 | x | x | x
CN1CCN(c2ncnc3c2[nH]c2ccc(F)cc23)CC1 | x | 50 | x | x | n
O=C(NCCc1c[nH]c2ccccc12)C(F)(F)F | n | 45 | n | n | n
CCOC(=O)c1sc(NC(C)=O)nc1-c1ccccc1 | n | n | n | n | n
Cc1cc(C)n(C(=O)CN2C(=O)c3ccccc3C2=O)n1 | n | n | n | n | x
O=C(COC(=O)C1c2ccccc2Oc2ccccc21)NC1CCS(=O)(=O)C1 (stereo unspecified) | n | + | n | 72 | n
COc1ccc(/C=N/n2c(N)c(S(=O)(=O)c3cccs3)c3nc4ccccc4nc32)cc1OC | n | 32 | n | n | n
CCN=c1scc(-c2ccccc2)n1/N=C/c1ccccn1 | x | 62 | x | x | x
Cc1ccc(S(=O)(=O)CNC(=S)c2cccc(Cl)c2)cc1 | x | 43 | x | x | x
COc1ccc(C2(C(=O)Nc3ccccc3)CCOCC2)cc1 | x | n | x | x | x
COc1cccc(-n2c(SCc3cc(=O)oc4cc(O)c(O)cc34)nc3ccccc3c2=O)c1 | x | n | x | x | x
CC(C)C(=O)Nc1ccc(C(=O)N2CCCCCC2)cc1 | n | 39 | n | n | n
CCOc1ccc(/C=N/Nc2ccc(C(F)(F)F)cc2[N+](=O)[O-])cc1O | x | 32 | x | x | x
CCc1ccccc1NS(=O)(=O)c1ccc2c(c1)NC(=O)CC(=O)N2 | x | 37 | x | x | x
COc1ccc(Cn2ccc(=O)c(Cc3c(Cl)cccc3Cl)c2C)cc1 | n | n | n | n | x
CCOC(=O)c1cnn(-c2nc3c(C)cccc3s2)c1C | n | n | n | 36 | x
COc1ccc(NC(=O)N2CCCC(c3nc(-c4ccc(C(C)C)cc4)no3)C2)cc1 (stereo unspecified) | 92 | n | n | n | n
CCOC(=O)Cn1nc(C)c2c1CCCC2=O | n | n | n | n | n
Cc1cccc(-c2noc(CCCC(=O)Nc3ccc(C(N)=O)cc3)n2)c1 | n | n | n | n | n
Cc1ccc(Cl)cc1NC(=O)Cn1cccc1 | x | 70 | x | n | n
Cc1nnc(C)n1N1C(=O)c2cccc3cccc(c23)C1=O | n | 49 | n | n | n
CC1CC(C)CN(C(=O)C2CCCN(S(=O)(=O)c3cccc4nonc34)C2)C1 (stereo unspecified) | n | 53.4 | n | n | n
CC(=O)Nc1ccc(S(=O)(=O)N2CCCCC2c2cccnc2)cc1 (stereo unspecified) | x | 29 | x | n | n
SMILES | sEH inhibitor | Measles CPE | sEH act | F-actin modifier | Candida biofilm
COc1ccc2c(C)cc(Sc3nnnn3-c3ccccc3)nc2c1 | x | 53 | x | x | x
CCOc1ccccc1Nc1nc(N)nc(CSc2nccc(C)n2)n1 | n | 24.4 | n | n | n
CN(C)c1ccc(C(=O)c2ccccc2)cc1 | n | 44.5 | n | n | n
CC(C)c1ccc(NC(=O)C(c2ccccc2)N2CC(=O)Nc3ccccc32)cc1 (stereo unspecified) | x | n | x | x | x
CCOc1cc(S(=O)(=O)NCc2ccccn2)ccc1Cl | n | n | n | n | n
Cc1c(NC(=O)C2CCCN2S(=O)(=O)c2ccc(Cl)cc2)c(=O)n(-c2ccccc2)n1C (stereo unspecified) | x | n | x | n | n
CN1CSC2=C(C#N)C(c3cccc(OCc4ccccc4)c3)CC(=O)N2C1 (stereo unspecified) | n | 63 | n | n | n
O=C(COc1ccc2ccccc2c1)NNC(=O)Cc1ccccc1 | x | n | x | x | x
CCCn1c(C)cs/c1=N\C(=S)Nc1ccccc1 | x | 44 | x | x | x
CCOC(=O)C(=O)NNc1ccccc1C | x | n | x | x | x
CCC1CCCCN1S(=O)(=O)c1ccc(S(=O)(=O)N(Cc2cccs2)C2CC2)cc1 (stereo unspecified) | x | 42 | x | n | n
CCOC(=O)c1cnn(-c2nc3c(C)cccc3s2)c1C(F)(F)F | n | n | n | n | x
CCOC(=O)c1ccc(NC(=O)Cn2cccc2)cc1 | n | n | n | n | n
CCCC(=O)Nc1ccc2oc(-c3ccncc3)nc2c1 | n | 37.1 | n | n | n
Cc1ccc(S(=O)(=O)NCCc2nnc3ccc(SCC(=O)Nc4nc5ccccc5s4)nn23)cc1 | x | 30 | x | x | x
CCCCCc1c(C)nc(NCc2ccccc2)[nH]c1=O | x | 37 | x | x | n
Cc1ccccc1C(=O)N1CCN(c2ccc(NC(=O)CSc3ccc(Cl)cc3)cc2)CC1 | 85.8 | n | n | n | x
Cc1cc(C(=O)NP(=O)(N2CCOCC2)N2CCOCC2)c(C)n1-c1ccc(Br)cc1 | x | 46 | x | x | x
O=C(COC(=O)c1cccs1)NCc1ccc2c(c1)OCO2 | x | 96.9 | x | x | n
N#CCCN1CCN(S(=O)(=O)c2ccc(S(=O)(=O)N3CCOCC3)cc2)CC1 | x | 28 | x | x | n
CCOc1ccc2nc3c(cc2c1)CN(CCOC)C(=NC)S3 | n | 29.3 | n | n | n
COC(=O)C1CCN(C(=O)c2sc3nc(-c4ccc(F)cc4)cn3c2C)CC1 | n | 39 | n | n | n
CCOC(=O)c1cnc2c(C)c(C)ccc2c1Nc1ccc(S(=O)(=O)Nc2ncccn2)cc1 | x | n | x | x | x
N#CC1=C(N)OC2=C(C(=O)CC(c3ccccc3)C2)C1c1ccoc1 (stereo unspecified) | x | 30.4 | x | x | x
Cc1nc(Nc2ccccc2)[nH]c(=O)c1CCC(C)C | n | n | n | n | n
SMILES | sEH inhibitor | Measles CPE | sEH act | F-actin modifier | Candida biofilm
COc1ccc(-c2csc(NC(=O)c3ccc(S(=O)(=O)N4CCc5ccccc5C4)cc3)n2)c(OC)c1 | x | n | x | x | x
CCOC(=O)C1CCN(C(=O)c2cn(CCOC)c(=O)c3c2c2ccccc2n3C)CC1 | n | n | n | 39.2 | n
CCOc1ccc(OCCCN(C)C)cc1 | n | n | n | n | n
N#CC1=C(O)C(c2ccccc2)n2c1nc(=O)c1ccccc12 (stereo unspecified) | n | n | n | n | n
N#Cc1c(Nc2ccc(F)cc2)sc(C(=O)c2ccccc2)c1N | x | n | x | x | x
CCCCCC(=O)N1CCCC(c2nc(-c3ccc(OC)cc3)no2)C1 (stereo unspecified) | n | n | n | n | n
Cc1cccc(N(CC(=O)NC2CCCCC2)C(=O)CCCC(=O)Nc2ccccn2)c1 | n | 32.9 | n | n | n
COC(=O)c1ccc(OC(=O)c2ccc(OC)c(OC)c2)c(OC)c1 | n | n | 38 | n | n
O=C1CN(C(=O)COC(=O)CCC(=O)c2ccc3c(c2)OCCO3)c2ccccc2N1 | n | n | n | n | n
CCn1c(/N=C/c2ccccc2NS(=O)(=O)c2ccc(C)cc2)nc2ccccc21 | x | 65.8 | x | x | x
CCCCCn1c(N2CCC(C(N)=O)CC2)nc2c1c(=O)[nH]c(=O)n2C | n | n | n | n | n
Cc1ccc(-c2csc3nnc(SCC(=O)Nc4cccc(C)n4)n23)cc1 | n | n | n | n | n
COc1ccc(Cc2nnc(-c3cccc(C)c3)o2)cc1OC | x | n | x | x | 24.0
CCOC(=O)C1CCN(C(=O)CS(=O)Cc2nc(-c3ccc(C)cc3)oc2C)CC1 (stereo unspecified) | x | 46 | x | n | n
CNC(=O)c1sc(-c2ccccc2)nc1C | n | n | n | n | n
